DT40 TDP1 no CPT = qHTS for Inhibitors of human tyrosyl-DNA phosphodiesterase 1 (TDP1): qHTS in cells in absence of CPT; Potency, µM (doses to about 46.2 µM), inactives show top-dose activity change, negative = growth inhibition, usual class: inhibitors; 420,000 compounds, 15% hits; DT40 Tdp1-/- hTDP1 cells, no CPT, ATP luminescence, 48 h; AID 686978, 2013; further: potency means the concentration at half of the fitted maximal effect; on the % scale 0 is the no-effect control and ±100 the full control effect; nearly all actives have a fitted effect of over 55% in size
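Growth of hTDP1-complemented DT40 Tdp1-knockout cells is measured by ATP luminescence after at least 48 hr compound exposure at 37 °C, with DMSO substituting for the 20 nM CPT used in the parallel screen.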
TDP1 block = qHTS Assay for Inhibitors of Tyrosyl-DNA Phosphodiesterase (TDP1); Tyrosyl-DNA phosphodiesterase 1 (Homo sapiens), Q9NUW8; recombinant TDP1, AlphaScreen DNA substrate cleavage; Potency, µM (top dose mostly 130 µM), inactives show at the highest dose activity change, negative = inhibition, hits mostly inhibitors; 350,000 compounds, 0.28% hits; further: potency means the concentration at half of the fitted maximal effect; on the % scale 0 is the no-effect control and ±100 the full control effect; nearly all actives have a fitted effect of over 40% in size
Target sequence (Q9NUW8 whole entry, looked up): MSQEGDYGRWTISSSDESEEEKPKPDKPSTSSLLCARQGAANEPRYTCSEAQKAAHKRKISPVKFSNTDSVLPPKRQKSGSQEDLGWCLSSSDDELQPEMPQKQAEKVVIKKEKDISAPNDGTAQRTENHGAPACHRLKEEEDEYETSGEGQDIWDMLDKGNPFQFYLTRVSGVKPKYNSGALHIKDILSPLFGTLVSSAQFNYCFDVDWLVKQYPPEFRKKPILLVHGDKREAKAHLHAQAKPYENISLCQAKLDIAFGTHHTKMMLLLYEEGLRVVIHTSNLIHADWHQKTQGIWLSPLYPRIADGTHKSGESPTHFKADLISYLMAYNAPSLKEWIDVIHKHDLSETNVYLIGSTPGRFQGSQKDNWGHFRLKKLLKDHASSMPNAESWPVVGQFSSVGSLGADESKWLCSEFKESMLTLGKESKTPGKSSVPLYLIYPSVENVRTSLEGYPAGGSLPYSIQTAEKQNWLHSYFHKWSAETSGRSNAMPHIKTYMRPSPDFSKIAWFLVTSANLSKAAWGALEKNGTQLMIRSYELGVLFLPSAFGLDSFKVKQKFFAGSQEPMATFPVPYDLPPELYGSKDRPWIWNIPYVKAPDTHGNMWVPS
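Tdp1 1 nM final; 15 min RT w/ cpd; substrate 15 nM, 5 min; beads 10 ug/ml, 10 min; AlphaScreen read. Neg ctrl: no enzyme.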
TDP1 cell CPT = qHTS for Inhibitors of human tyrosyl-DNA phosphodiesterase 1 (TDP1): qHTS in cells in presence of CPT; chicken DT40 Tdp1-/-;hTDP1 cells + 20 nM CPT, ATP luminescence, 48 h; Potency, µM (titrated, usually from 46.2 µM), for the others: at the highest dose activity change, negative = growth inhibition, actives largely listed as inhibitors; 420,000 compounds, 12% hits; AID 686979, 2013; further: potency means the concentration at half of the fitted maximal effect; on the % scale 0 is the no-effect control and ±100 the full control effect; nearly all actives have a fitted effect of over 55% in size
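Chicken DT40 Tdp1-/- cells complemented with human TDP1, 400 cells/well, exposed to compounds plus 20 nM camptothecin for at least 48 h at 37 C; viability read as ATP content by CellTiter-Glo luminescence.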
miR-21 act = qHTS Assay for Modulators of miRNAs and/orActivators of miR-21; HeLa miR-21 FLuc reporter, luciferase, 48 h; Potency, µM (titrated, usually from 38.3 µM), inactives show at the highest dose activity change, positive = activation, usual class: activators; 340,000 tested, under 10 active;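 further: % of control where 0% means no effect; miR-21 action dims this reporter so a rising signal means less miR-21 action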
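HeLa cells stably expressing CMV-driven firefly luciferase with a downstream miR-21 binding sequence, endogenously expressing miR-21, were treated with titrations (up to about 40uM final) for 48 hours at 37 degree Celsius. Luciferase luminescence was read after lysis.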
uPA generation = qHTS for Inhibitors of Cell Surface uPA Generation. Potency, µM (doses to about 38.3 µM), for inactives: top-dose activity change, negative = inhibition, hits mostly inhibitors. AID 540303, 2011. cell surface uPA generation assay, qHTS. 330,000 compounds, 0.31% hits; active means well fitted inhibition curve with a large enough effect; inconclusive means small, poorly fitted or top-dose-only effect; inactive means no such curve, though single readings can be large or run the other way; tested in mouse RAW 264.7 cells; further: potency means the concentration at half of the fitted maximal effect; on the % scale 0 is the no-effect control and ±100 the full control effect; nearly all actives have a fitted effect of over 55% in size
* hit, by the source's call; ? = inconclusive; . = no result given; ! = repeats disagree; [ ] = dose if it differs, or a comment. Most compounds without a hit are left out; they make up all but 16% or so of the library. Unless noted, the call rests on the fitted dose curve; in most records, active means well fitted curve in the direction sought with a large enough effect; inconclusive means small, poorly fitted or top-dose-only effect, or another doubt; inactive means no such curve, though single readings can be large; an effect the other way counts as inactive or inconclusive.

SMILES	DT40 TDP1 no CPT	TDP1 block	TDP1 cell CPT	miR-21 act	uPA generation
C/C(=N\Nc1nc2ccccc2[nH]1)c1ccccn1	.	.	.	-12%	.
COC(=O)CCCC1=CC2=C(c3ccccc3)C(=O)C(C)(OC(=O)C3CCCC3)C(=O)C2=CN1Cc1ccc(OC)cc1 (stereo not drawn)	?	9%[12.3 µM]	23µM*	0%	10%
O=C(COC(=O)/C=C/c1cccc(C(F)(F)F)c1)NC(=O)NCc1ccccc1	-3%	-3%	3%	.	7%
CCN1C(=O)c2ccccc2S(=O)c2ccc(C(=O)N3CCN(c4ccccc4)CC3)cc21 (stereo not drawn)	18µM*	1%	?	4%	.
COc1cc(CN2CCN(Cc3ccccc3C(F)(F)F)CC2)cc(OC)c1OC	26µM*	.	?	5%	2%
O/N=C/c1ccccc1Oc1ccccc1	-23%	-2%	-12%	-1%	2%
CCN(CC1CCCO1)C(=O)c1cc(COc2ccc(OC)cc2Cl)on1 (stereo not drawn)	-4%	1%	?	-34%	1%
Cc1ccc(S(=O)(=O)CCC(=O)OCc2cc(=O)oc3cc(C)ccc23)cc1	-1%	2%	-1%	.	-1%
Cc1ccc(S(=O)(=O)N2CCN(S(C)(=O)=O)CC2)cc1	-20%	.	?	.	.
C=COc1ccc(N2C(=O)c3ccccc3OC2C)cc1 (stereo not drawn)	21µM*	.	?	-4%	-3%
CCOCC(=O)Nc1nnc(Cc2ccc(OC)cc2)s1	-9%	0%	-15%	-9%	0%
Cc1ccc2[nH]c(=O)c(CN(C(=O)c3cccs3)c3ccccc3)cc2c1	16µM*	5%	?	-7%	-1%
COc1ccc(CC(=O)Nc2cc(S(=O)(=O)N3CCCCC3)ccc2OC(C)C)cc1OC	21µM*	.	?	.	.
OCCC1CN(Cc2nc3ccccc3s2)CCN1CCc1ccccc1 (stereo not drawn)	26µM*	0%	?	-2%	-2%
CCc1ccc(OCC(=O)Nc2ccc3oc(-c4ccc(OC)cc4)nc3c2)cc1	-27%	.	?	-14%	.
Cc1nn(CC(=O)Nc2nnc(C(C)C)s2)c(=O)c2ccccc12	14%	3%	1%	0%	?
Cc1cc(NC(=O)CSc2nc(=O)n3cccc(C)c3n2)no1	3%	.	6%	.	2%
Cc1cc(C)c(NS(=O)(=O)c2ccc3c(c2)NC(=O)CCS3)c(C)c1	15µM*	-1%	?	9%	11%
Cn1cc(C(=O)N/N=C/c2cccc([N+](=O)[O-])c2)c2ccccc21	?	.	-5%	-5%	10%
CC1CCN(CCCCOc2ccc(C(C)(C)C)cc2)CC1	?	.	23µM*	-5%	-11%
OC(CNc1ncnc2sccc12)c1ccccc1 (stereo not drawn)	5.2µM*	6%	4.1µM*	-3%	-6%
O=c1c2ccccc2oc2cc(-c3ccc4[nH]ccc4c3)ccc12	2.1µM*	.	1.8µM*	.	?
C=C(C)c1nc(Oc2ccccc2)nc(Oc2ccccc2)n1	6.5µM*	.	7.3µM*	.	-12%
COc1ccc(-c2ccc(/C=C3\C(=O)N(c4ccccc4)N=C3c3ccccc3)o2)c([N+](=O)[O-])c1	21µM*	7%	?	-4%	-2%
CCCS/C(N)=N/N=C/c1cc(C)ccc1O	0.82µM*	7%	0.73µM*	-62%	-9%
SMILES	DT40 TDP1 no CPT	TDP1 block	TDP1 cell CPT	miR-21 act	uPA generation
CCN1C(=O)[C@H]2[C@@H](c3ccc(-c4ccc(OC)cc4)cc3)N3CCCC[C@@]3(C(=O)OC)[C@H]2C1=O	16µM*	-1%	?	.	8%
CCC(=O)Nc1nc(-c2ccccc2)ns1	-17%	2%	-18%	-38%	-4%
CCOc1ccccc1NC(=O)Nc1cnccn1	15%	-3%	1%	-7%	0%
c1cc2c3c(cccc3c1)NC(c1ccc3c(c1)OCO3)N2	?	.	23µM*	-6%	-8%
Cc1ccc(C)c(NC(=O)C2CCC(C)(C(=O)O)C2(C)C)c1 (stereo not drawn)	-7%	10%	8%	2%	0%
COc1ccc(NC(=O)c2cc(S(=O)(=O)N3CCc4ccccc43)cn2C)cc1	?	.	10µM*	-13%	1%
COc1ccc(C(=O)Nc2ccc(CN3CCOCC3)cc2)cc1Br	-3%	.	-2%	-3%	?
Cc1nn(-c2ccccc2)c2sc(C(=O)OCn3nnc4ccccc4c3=O)cc12	-2%	8%	-18%	0%	8%
CC1(C)CC(=O)C=C(Nc2ccc3c(c2)CCC3)C1	?	.	-5%	0%	-10%
CN(Cc1cccc2ccccc12)C(=O)c1cc(COc2c(F)cccc2F)on1	?	.	?	-7%	3%
CCc1ccn2cc(-c3cc(-c4ccccc4)no3)nc2c1	18µM*	-5%	?	16%	?
COc1ccc(CNC(=O)Cn2nc([N+](=O)[O-])c(Br)c2C)cc1OC	-18%	.	-2%	-13%	-4%
O=C(CSc1nc(-c2ccccc2)[nH]c1-c1ccc(F)cc1)NC1CCCC1	?	0%[12.3 µM]	?	21%	.
CCCOc1ccc(C(C)(O)CN2CCOCC2)cc1 (stereo not drawn)	-21%	7%	-2%	1%	5%
CC1CN(S(=O)(=O)c2cccc(C(=O)Nc3ccc(S(=O)(=O)NC4=NCCCCC4)cc3)c2)CC(C)O1 (stereo not drawn)	?	.	?	.	-5%
CCN(Cc1ccccc1)C(=O)C1CCN(Cc2ccc(SC)cc2)CC1	?	3%	?	-8%	-6%
Cc1cc(C)c2nc(NC(=O)c3ccc(OCC4CCCO4)cc3)sc2c1 (stereo not drawn)	21µM*	3%	?	-45%	14%
CN1OC2C(=O)N(c3ccccc3)C(=O)C2C1c1ccc(F)cc1 (stereo not drawn)	-1%	3%	-14%	-1%	13%
Cn1cnc([N+](=O)[O-])c1NCc1ccccc1	-3%	.	3%	4%	2%
Cc1cc(C)cc(-n2c3ccc(NC(=O)Cc4cccc5ccccc45)cc3c(=O)n2C)c1	3.3µM*	.	5.8µM*	.	.
Cc1ccccc1Nc1sc(C(=O)Nc2cccc(Cl)c2)c(N)c1C(N)=O	4%	7%	19%	-2%	4%
CCOc1ccc(CCNC(=O)C2CCC(=O)N2CCc2ccccc2)cc1OCC (stereo not drawn)	1%	-4%	5%	0%	.

High-throughput results deposited in PubChem by National Center for Advancing Translational Sciences (NCATS).
